Source: PubChem (National Center for Advancing Translational Sciences (NCATS))
G9a block: inhibitors of human histone lysine methyltransferase G9a; Q96KQ7; Potency, µM (series often up to 102 µM), without a hit: at the highest dose activity, negative = inhibition, actives largely listed as inhibitors; G9a H3K9 monomethylation, AlphaScreen, 2 h; hit rate 8.8% among 350,000; AID 504332; note: % is set by controls: 0 for no effect and ±100 for the full control effect; nearly all actives have a fitted effect of over 75% in size
Target sequence (Q96KQ7 913-1193 limits assumed): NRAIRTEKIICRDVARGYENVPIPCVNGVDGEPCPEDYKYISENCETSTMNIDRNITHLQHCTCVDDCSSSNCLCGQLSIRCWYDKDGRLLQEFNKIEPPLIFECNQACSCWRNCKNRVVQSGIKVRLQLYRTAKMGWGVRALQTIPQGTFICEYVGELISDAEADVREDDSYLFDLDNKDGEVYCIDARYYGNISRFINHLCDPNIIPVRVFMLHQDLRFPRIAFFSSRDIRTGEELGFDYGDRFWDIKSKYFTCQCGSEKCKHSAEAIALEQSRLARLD
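Readings reflect AlphaScreen signal from monomethyl-H3K9 antibody detection. HMT at 20 nM; substrate b-H3K9 500 nM; cofactor SAM 20 uM; 2 h RT reaction; compounds tested as titrations in qHTS with 15 min preincubation.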
BAZ2B inh: blocks human BAZ2B. Q9UIF8. AlphaScreen BAZ2B-H3K14Ac peptide displacement. Potency, µM (top dose mostly 114 µM), inactives show at the top dose activity change, negative = inhibition, actives largely listed as inhibitors. hit rate 4.4% among 360,000. AID 504333; note: % is set by controls: 0 for no effect and ±100 for the full control effect; nearly all actives have a fitted effect of over 60% in size
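Compounds, titrated to a top concentration of 110 uM, were incubated 30 min at room temperature with preformed BAZ2B/acetyl-K14 H3 peptide complex (50 nM each). Proximity signal was measured by AlphaScreen after 20 min with beads.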
JMJD2A Tudor: blocks the human JMJD2A Tudor domain; hit rate 4.4% among 390,000; AlphaScreen JMJD2A-Tudor / H3K4me3 peptide binding; Potency, µM (titrated, usually from 114 µM), for the others: top-dose activity change, negative = inhibition, hits mostly inhibitors; O75164; note: % is set by controls: 0 for no effect and ±100 for the full control effect; nearly all actives have a fitted effect of over 50% in size
HP1b binding inh: inhibitors of HP1-beta chromodomain binding to methylated histone tails; AlphaScreen HP1-beta / biotin-H3K9me3 peptide binding; Potency, µM (doses to about 114 µM), for the others: top-dose activity change, negative = inhibition, most hits filed as inhibitors; hit rate 0.56% among 390,000; AID 540317; note: nearly all actives have a fitted effect of over 70% in size
Target sequence (P83916 whole entry, looked up): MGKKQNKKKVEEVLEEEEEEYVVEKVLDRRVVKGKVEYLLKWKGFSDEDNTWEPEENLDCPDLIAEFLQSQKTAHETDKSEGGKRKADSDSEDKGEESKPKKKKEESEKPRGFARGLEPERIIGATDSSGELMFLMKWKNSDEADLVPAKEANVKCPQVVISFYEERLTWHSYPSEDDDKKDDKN
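Compound inhibition of the preformed complex between 50 nM HP1-beta and 50 nM biotinylated H3K9me3 peptide was read by AlphaScreen. Buffer was PBS pH 7.4 with 0.01% Tween-20. Incubations ran 30 min at room temperature, with 10 ug/mL donor/acceptor beads.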
12-LOX inh: inhibitors of human 12S-lipoxygenase ALOX12. P18054. Potency, µM (highest dose often 108 µM), for inactives: top-dose activity change, negative = inhibition, actives largely listed as inhibitors. hit rate 1.1% among 580,000. purified 12hLO, xylenol orange hydroperoxide absorbance. AID 1671190; note: % is set by controls: 0 for no effect and ±100 for the full control effect
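Hydroperoxide product was detected by ferrous iron/xylenol orange as the 573 to 405 nm absorbance ratio. Arachidonic acid at 40 uM (final) was turned over for 30 min at room temperature by 150 nM human 12hLO, pH 7.0 Hepes buffer, after 15 min compound preincubation.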
PLK1 PBD inh: PLK1 (human) polo-box domain binding inhibition | P53350 | Plk1 PBD binding of FITC phosphopeptide, fluorescence polarization | Potency, µM, for the others: max response, negative = inhibition, most hits filed as inhibitors | hit rate 2.8% among 360,000; note: series mostly up to about 57 µM; % is set by controls: 0 for no effect and ±100 for the full control effect; nearly all actives have a fitted effect of over 65% in size
An asterisk follows results filed as active; [ ] = remark or other dose. Rows were chosen to be rich in hits. Some 9% of all compounds tested hit in one or more screens of this group. Calls come from the whole dose curve; as a rule, active = well fitted curve in the direction sought with a large enough effect; inconclusive = small, poorly fitted or top-dose-only effect, or another doubt; inactive = no such curve, though single readings can be large; an effect the other way counts as inactive or inconclusive. Potency is the fitted concentration of half-maximal effect.

Screening COc1cc(CN2CCN(c3cccc(Cl)c3)CC2)cc(OC)c1OC returned G9a block 13µM*, BAZ2B inh 50µM*, JMJD2A Tudor 3.5µM*, HP1b binding inh inconclusive, 12-LOX inh inconclusive and PLK1 PBD inh -4%.
COCC(O)CNc1ccccc1 (configuration not stated) was read as G9a block inconclusive, BAZ2B inh -27%, JMJD2A Tudor -33%[57.1 µM], HP1b binding inh 37%, 12-LOX inh inconclusive and PLK1 PBD inh 24µM*.
Screening COc1ccc(NC2CCCN(C(=O)CCc3cccc(F)c3)C2)cc1 (configuration not stated) returned G9a block 50µM*, BAZ2B inh inconclusive, JMJD2A Tudor inconclusive, HP1b binding inh -17%, 12-LOX inh inconclusive and PLK1 PBD inh -1%.
`CN(C)S(=O)(=O)c1ccccc1N=C=S` gave BAZ2B inh -1%, JMJD2A Tudor -16%, HP1b binding inh 44%, 12-LOX inh 3% and PLK1 PBD inh -22%.
`O=C1CN(C(=O)c2ccc(Br)o2)C(c2ccccc2)c2cc(Br)ccc2N1` (configuration not stated) gave G9a block inconclusive, BAZ2B inh inconclusive, JMJD2A Tudor inconclusive, HP1b binding inh -7%, 12-LOX inh -26% and PLK1 PBD inh -7%.
Cc1ccc(S(=O)(=O)Nn2c(O)c(C=C3N=c4ccccc4=N3)sc2=S)cc1 was read as G9a block inconclusive, BAZ2B inh -30%, JMJD2A Tudor inconclusive, HP1b binding inh -18%, 12-LOX inh 35µM* and PLK1 PBD inh inconclusive.
For COc1ccc(OC)c(CNc2ccc3c(c2)CCC3)c1 the results were G9a block 32µM*, BAZ2B inh inconclusive, JMJD2A Tudor inconclusive, HP1b binding inh inconclusive, 12-LOX inh -8% and PLK1 PBD inh inconclusive.
`CC(Oc1cccc(Cl)c1)C(=O)Nc1ccccc1N1CCCC1` (configuration not stated) gave G9a block 50µM*, BAZ2B inh -7%, JMJD2A Tudor inconclusive, HP1b binding inh -4%, 12-LOX inh -3% and PLK1 PBD inh -2%.
Screening CCn1c2ccccc2c2cc(NC(=O)C(=O)N3CCOCC3)ccc21 returned G9a block inconclusive, BAZ2B inh -19%, JMJD2A Tudor inconclusive, HP1b binding inh inconclusive, 12-LOX inh -24% and PLK1 PBD inh 21µM*.
For CC(Sc1nc2cc([N+](=O)[O-])ccc2n1-c1ccc(F)cc1)C(=O)NCc1ccc2c(c1)OCO2 (configuration not stated) the results were G9a block inconclusive, BAZ2B inh inconclusive, JMJD2A Tudor inconclusive, HP1b binding inh -13%, 12-LOX inh -13% and PLK1 PBD inh inconclusive.
c1ccc2c(c1)CCNC2c1ccncc1 (configuration not stated) was read as BAZ2B inh -3%, JMJD2A Tudor -4%, HP1b binding inh 16%, 12-LOX inh 8% and PLK1 PBD inh -10%.
COc1cccc(C2/C(=C(/O)c3ccc4c(c3)OCO4)C(=O)C(=O)N2CCN2CCOCC2)c1 (configuration not stated) was read as G9a block 19%[12.7 µM], BAZ2B inh -8%, JMJD2A Tudor -11%, HP1b binding inh 23%, 12-LOX inh -8% and PLK1 PBD inh -7%.
Screening O=C1N(Cc2cccc(Cl)c2)C[C@@H]2C[C@@H](c3ccccn3)N3CCC[C@@]123 returned G9a block 25µM*, BAZ2B inh 79µM*, JMJD2A Tudor -25%, HP1b binding inh 18%, 12-LOX inh -4% and PLK1 PBD inh -16%.
COCCCN1CN=C(Nc2nc3ccccc3o2)NC1 was read as G9a block inconclusive, BAZ2B inh -5%, JMJD2A Tudor 13µM*, HP1b binding inh 3%, 12-LOX inh -5% and PLK1 PBD inh 7%.
`CCCn1nnnc1NCc1cc(Br)ccc1OC` gave G9a block 1%, BAZ2B inh -37%, JMJD2A Tudor 0%, HP1b binding inh 35%, 12-LOX inh 2% and PLK1 PBD inh 9%.
Screening COc1ccc(NC(=O)CCCc2nc3ccccc3c(=O)[nH]2)cc1Cl returned JMJD2A Tudor -10%, HP1b binding inh 26%, 12-LOX inh -30% and PLK1 PBD inh 8%.
Screening Cc1cc(C)c2nc(NC(=O)c3ccc(S(=O)(=O)N4CCC(C)CC4)cc3)sc2c1 returned G9a block 2%[59 µM], BAZ2B inh 1%, JMJD2A Tudor 0%, HP1b binding inh 24%[57 µM] and 12-LOX inh 0%.
Screening CCN(CC)c1ccc(C2C(C(=O)OCCOC)=C(C)NC3=C2C(=O)CCC3)cc1 (configuration not stated) returned G9a block 4.5µM*, BAZ2B inh -9%, JMJD2A Tudor -35%, HP1b binding inh 46%, 12-LOX inh -12% and PLK1 PBD inh -5%.
For O=C(O)c1cc(S(=O)(=O)O)ccc1O the results were G9a block inconclusive, BAZ2B inh inconclusive, JMJD2A Tudor inconclusive, HP1b binding inh 12%, 12-LOX inh inconclusive and PLK1 PBD inh -3%.
Cc1csc2nc(CSc3ccc(Cl)cc3)cn12 was read as G9a block 22%[12.7 µM], BAZ2B inh 7%, JMJD2A Tudor 17%, HP1b binding inh 65% and PLK1 PBD inh 6.7µM*.
For CSc1nnc(NC(=O)c2nc(S(=O)(=O)Cc3ccccc3)ncc2Cl)s1 the results were G9a block 50µM*, BAZ2B inh 45µM*, JMJD2A Tudor 16µM*, HP1b binding inh -2%[57 µM], 12-LOX inh -8% and PLK1 PBD inh 30µM*.
Screening COc1ccc(Cl)cc1NC(=O)CN(C)C(=O)c1cccc(-n2cnnn2)c1 returned G9a block -2%[2.33 µM], BAZ2B inh 5%, JMJD2A Tudor 0%, HP1b binding inh 31%, 12-LOX inh inconclusive and PLK1 PBD inh -20%.
Cn1nnnc1SCC1=C(C(=O)O)N2C(=O)[C@@H](NC(=O)[C@H](O)c3ccccc3)[C@H]2SC1 was read as G9a block 13µM*, BAZ2B inh 50µM*, JMJD2A Tudor 22µM*, HP1b binding inh inconclusive and PLK1 PBD inh 13µM*.
Screening C/C(=N\Nc1nc2ccccc2s1)c1cccs1 returned G9a block -45%[59 µM], BAZ2B inh inconclusive, JMJD2A Tudor inconclusive, HP1b binding inh -16%, 12-LOX inh inconclusive and PLK1 PBD inh -1%.
Screening CCOC(=O)c1cc(CC)sc1NC(=O)Cn1nnc(-c2ccc(C)cc2)n1 returned 12-LOX inh -2%.
